From PubChem BioAssay
OTUD3 inh = inhibitors of human OTUD3 deubiquitinase. OTU domain-containing protein 3 (Homo sapiens), Q5T2D3. purified OTUD3, Ub-rhodamine fluorescence, 2 h. inhibition, % at 25 µM. 47,000 compounds, 0.7% hits
USP30 block = inhibitors of human USP30 deubiquitinase | purified USP30, Ub-rhodamine cleavage fluorescence | 47,000 compounds, 5.3% hits | Ubiquitin carboxyl-terminal hydrolase 30 (Homo sapiens), Q70CQ3 | AID 1645860, 2021 | inhibition, % at 25 µM
USP17 inh = inhibitors of human USP17 deubiquitinase; Ubiquitin carboxyl-terminal hydrolase 17-like protein 5 (Homo sapiens), A8MUK1; purified USP17, Ub-rhodamine cleavage fluorescence, 3 h; inhibition, % at 50 µM; AID 1645855, 2021; 47,000 compounds, 6.5% hits
Target sequence (A8MUK1 whole entry, looked up): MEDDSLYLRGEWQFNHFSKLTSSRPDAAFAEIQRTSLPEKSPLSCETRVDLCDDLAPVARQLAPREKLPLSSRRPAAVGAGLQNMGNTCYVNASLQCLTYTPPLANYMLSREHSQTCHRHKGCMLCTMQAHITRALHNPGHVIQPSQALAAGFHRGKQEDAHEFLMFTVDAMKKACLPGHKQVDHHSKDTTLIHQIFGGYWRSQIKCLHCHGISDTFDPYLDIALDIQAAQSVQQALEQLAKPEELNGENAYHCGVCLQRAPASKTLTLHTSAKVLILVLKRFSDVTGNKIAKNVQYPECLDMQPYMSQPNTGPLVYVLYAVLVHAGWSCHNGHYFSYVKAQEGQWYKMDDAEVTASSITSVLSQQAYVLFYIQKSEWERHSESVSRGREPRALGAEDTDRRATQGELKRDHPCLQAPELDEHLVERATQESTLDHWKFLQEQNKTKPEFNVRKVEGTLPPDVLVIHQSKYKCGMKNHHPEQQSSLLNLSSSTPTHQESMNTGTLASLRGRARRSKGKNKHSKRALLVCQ
USP28 block = inhibitors of human USP28 deubiquitinase; Ubiquitin carboxyl-terminal hydrolase 28 (Homo sapiens), Q96RU2; purified USP28, Ub-rhodamine cleavage fluorescence, 30 min; inhibition, % at 25 µM; 47,000 compounds, 3% hits
Each line names hits and unclear results; the compound was inactive in the other large screens. In the library only some 11% were active in any assay of this set; here they are far more common. Rule as the data show it: active = inhibition above about 30%; inactive = the rest.

O=C(c1nnn(-c2ccc(Cl)cc2)c1-c1cccnc1)N1CCc2ccccc2C1	none (no result: USP17 inh)
O=C(Nc1ccc(S(=O)(=O)N2CCCCC2)cc1)c1ccccn1	USP17 inh 75.2 (no result: USP30 block, USP28 block)
N#Cc1cnn2cc3c(nc12)-c1ccccc1OC3	none
Cc1noc(C)c1CSc1ncccc1C(=O)Nc1ccnn1C1CCCC1	none
CCc1ccc(Nc2cc(C(=O)NC3CCCC3)c3ccccc3n2)cc1	none
O=C(c1ccccc1)c1c(-c2ccccc2)oc2ccc(NS(=O)(=O)c3ccc(Cl)cc3)cc12	none
CN(C)C(=O)CNC(=O)c1ccc2onc(-c3coc(-c4ccccc4)n3)c2c1	USP17 inh 41.7
O=C(Nc1ccc2sccc2c1)c1ccc(F)cc1	USP30 block 57.7, USP17 inh 49.1
COc1ccc(CNc2nn3c(-c4ccncc4)cnc3s2)cc1	USP30 block 85.5, USP17 inh 34.0, USP28 block 69.8
O=C(CNc1nc(Nc2ccccc2F)nc(Nc2ccccc2F)n1)Nc1ccccc1	USP30 block 80.6, USP28 block 49.2
O=C(NCc1ccc2c(c1)OCO2)c1nnc(C(=O)Nc2ccc(F)cc2)s1	none
CCOc1ccnc2c1c(=O)n(CC(=O)N1CCCCCC1)c(=O)n2C	none
CC(NC(=O)Cc1ccccc1F)C(=O)Nc1nc2ccccc2[nH]1 (centres undefined)	none
COc1ccc(OCCn2c(C3CC(=O)N(c4cccc(C)c4)C3)nc3ccccc32)cc1 (centres undefined)	USP30 block 34, USP17 inh 76
CN1CCCN(C(=O)c2ccn(-c3ccc4ccc(-c5cnn(C)c5)cn34)n2)CC1	none
COc1ccc(OC)c(NC(=O)CSc2cn(CC(=O)N3CCCCC3)c3ccccc23)c1	none (no result: USP30 block, USP28 block)
COc1ccc(C(=O)Nc2ccc(S(=O)(=O)N3CCCCC3)cc2)cc1	USP28 block 65.8
COc1ccc(C2CC(=O)Nc3n[nH]c(-c4ccccc4)c32)cc1OC (centres undefined)	USP30 block 69.9
O=C1CC(c2ccccc2F)c2c(nc(-c3ccccc3)[nH]c2=O)N1 (centres undefined)	none
NC(=O)c1cccc(NC(=O)COc2ccc(Cl)c3ccccc23)c1	none
COc1cc(S(=O)(=O)N2CCC(c3nc4c(nnn4Cc4cccc(F)c4)c(=O)[nH]3)CC2)ccc1-n1cnnn1	none
O=c1ccc(-c2noc(Cc3c(F)cccc3Cl)n2)c[nH]1	USP28 block 93
Cc1ccccc1NC(=O)c1cc(S(=O)(=O)N2CCCCCC2)ccc1Cl	USP30 block 63 (no result: USP17 inh)
O=C(Cc1ccc(Cl)c(Cl)c1)NC12CC3CC(CC(C3)C1)C2	none
CC(NCC(=O)Nc1cc(S(=O)(=O)N2CCCCCC2)ccc1Cl)c1ccccc1 (centres undefined)	USP30 block 43
COc1cc(OC)c(N(C)S(=O)(=O)c2cccc(C(=O)OCC(=O)Nc3ccccc3C(C)=O)c2)cc1Cl	none
CCCc1nc2cccnc2n1C1CCN(C(=O)Nc2ccccc2OCC)C1 (centres undefined)	none
Cc1noc(C)c1COc1cccc(C(=O)Nc2ccc(OC(F)(F)F)cc2)c1	none
CC(C)c1nc2sc3c(NCc4ccco4)ncnc3c2c2c1CCC2	USP28 block 63.3
CC(=O)c1cccc(Nc2ncnc3c2nnn3C)c1	none
CCc1ccc(OCc2nnc(SCC(=O)Nc3ccccc3OC)n2Cc2ccccc2)cc1	USP30 block 49, USP17 inh 52
Cc1ccccc1NC(=O)CNc1nc(Nc2ccccc2)nc(Nc2ccccc2)n1	USP17 inh 65.0
CC(=O)Nc1ccc(S(=O)(=O)N2CCC(C(=O)Nc3ccc4cc[nH]c4c3)CC2)cc1	none
COc1ccc(Cl)cc1S(=O)(=O)N(C)CC(=O)Nc1ccc2c(c1)OCCO2	none
Cc1sc(NC(=O)CN2CCCC2)nc1-c1ccc2c(c1)CCN2S(=O)(=O)c1ccccc1	USP17 inh 39
COc1ccc(Cl)cc1Nc1cc(C)c2ccccc2n1	none
CCc1nc(-c2cccc(S(=O)(=O)N3CCC(C(=O)NCC4CCCO4)CC3)c2)no1 (centres undefined)	none
CCOc1ccc(Cc2nc(-c3ccc4nnc(C)n4c3)no2)cc1	none
Cc1nc2sccn2c1-c1nc(-c2cc(Cl)ccc2Cl)cs1	USP30 block 45.7, USP17 inh 49.5
Clc1ccc(-c2[nH]ncc2CN2CCN(c3ccccc3)CC2)cc1	none
CC(=O)Nc1nsc(N2CCC(C(=O)NCc3ccc(C)cc3)CC2)n1	none
Cc1cc(C)cc(NC(=O)NCC(O)COc2ccc([N+](=O)[O-])cc2)c1 (centres undefined)	USP17 inh 32
COc1ccc(S(=O)(=O)N2CCC(C(=O)Nc3ccc4c(c3)OCO4)CC2)cc1	USP28 block 38.0
Cn1c(CNS(=O)(=O)c2ccc(Br)cc2)nnc1SCc1ccc(Cl)c(Cl)c1	USP30 block 35.4, USP28 block 40.8
Cc1ncccc1NC(=O)c1ncn2c1CN(CC(C)C)S(=O)(=O)c1ccccc1-2	none
CCn1c(=O)n(CC(=O)c2ccc(F)cc2F)c2c(C(N)=O)nc(-c3ccco3)nc21	none
COCC(=O)N1CCCC1c1ccnc(Nc2ccccn2)n1 (centres undefined)	none
Cc1sc(NC(=O)CN2CCCC2)nc1-c1ccc2c(c1)CCN2C(=O)c1cccc(F)c1	USP30 block 35
CCc1cc(C(=O)Nc2ccc(C3CCc4nncn4C3)cc2)on1 (centres undefined)	USP28 block 33.9
O=C(Nc1ccc2c(c1)OCCO2)C1CN(C(=O)c2ccc3c(c2)OCO3)C1	USP28 block 43
O=[N+]([O-])c1cc(S(=O)(=O)Nc2ccccc2)ccc1NCC1COc2ccccc2O1 (centres undefined)	none
O=C(NCc1ccc2c(c1)OCO2)c1[nH]nc2c1CCc1ccccc1-2	USP30 block 56.9, USP17 inh 60.0
O=C(Nc1ccccc1)c1nc(-c2cn(Cc3ccc(F)cc3)nn2)no1	USP30 block 55.2, USP28 block 37.4
O=C(Nc1cccc(-c2ccc(N3CCOCC3)nn2)c1)c1ccccc1Br	USP30 block 38.8, USP17 inh 41.3
CCOC(=O)C1CCN(C(=O)Cn2c(=O)cc(C)c3c(-c4ccccc4)nn(-c4ccccc4)c32)CC1	USP30 block 34
Cc1cccc(Nc2ccc(NCCNC(=O)Nc3ccccc3F)nn2)n1	none (no result: USP30 block, USP28 block)
O=C(COC(=O)C(Cc1c[nH]c2ccccc12)NC(=O)c1ccccc1Cl)c1ccc([N+](=O)[O-])cc1 (centres undefined)	USP30 block 38
CC1(C)CC(=O)c2cnc(NC(=O)c3ccco3)nc2C1	none
CC(C)c1nc2sc3c(NCCN4CCOCC4)ncnc3c2c2c1CCC2	USP28 block 34.6
CSc1ccccc1C(=O)Nc1c(C(N)=O)oc2ccccc12	USP28 block 30
Cc1c(-c2noc(-c3ccccc3)n2)nnn1Cc1ccccc1	none
